# Shown are actives, neighbours in structure and some others; about 9.8% of the full set was active somewhere.
# JMJD2E inh = blocks human JMJD2E demethylase activity | JMJD2E catalytic domain, FDH-coupled NADH fluorescence (FDH is formaldehyde dehydrogenase) | Potency, µM (highest dose often 57.1 µM), for the others: at the highest dose activity change, negative = inhibition, hits mostly inhibitors | 230,000 tested, 1.6% active; active = well fitted inhibition curve with a large enough effect, not every such curve was filed as active; inconclusive = small, poorly fitted or top-dose-only effect, or another doubt; inactive = no such curve, though single readings can be large or run the other way;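 note: potency is the fitted concentration of half-maximal effect; 0% = wells with enzyme and -100% = buffer wells without enzyme; nearly all actives have a fitted effect of over 50% in size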
# Target sequence (B2RXH2 1-337 limits assumed): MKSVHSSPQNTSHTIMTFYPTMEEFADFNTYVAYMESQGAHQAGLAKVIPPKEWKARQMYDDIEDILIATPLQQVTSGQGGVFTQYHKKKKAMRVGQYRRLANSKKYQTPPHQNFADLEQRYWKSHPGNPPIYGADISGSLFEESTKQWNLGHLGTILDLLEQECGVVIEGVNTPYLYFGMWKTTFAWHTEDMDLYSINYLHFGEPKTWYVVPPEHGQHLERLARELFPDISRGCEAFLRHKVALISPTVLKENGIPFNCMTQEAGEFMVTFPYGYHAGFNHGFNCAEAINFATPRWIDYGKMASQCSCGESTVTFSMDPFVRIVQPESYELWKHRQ
# ALDH1A1 inh = inhibitors of human aldehyde dehydrogenase 1A1 | Purified ALDH1A1, NADH fluorescence, propionaldehyde substrate | Potency, µM (highest dose often 75.3 µM), for the others: at the top dose activity, negative = inhibition, actives largely listed as inhibitors | 220,000 tested, 7.3% active; active = well fitted inhibition curve with a large enough effect, not every such curve was filed as active; inconclusive = small, poorly fitted or top-dose-only effect, or another doubt; inactive = no such curve, though single readings can be large or run the other way;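 note: potency is the fitted concentration of half-maximal effect; plate controls were no enzyme wells and a reference inhibitor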
# HTT cytoprotect = cytoprotection in Huntington HTT-Q103 PC12 cell model; PC12 HTT-Q103 induced, cytoprotection, ATP luminescence, 40 h; Potency, µM (series often up to 56.4 µM), for inactives: cytoprotection (ATP increase), hits mostly activators; 230,000 tested, 0.14% active; AID 1471; note: potency is the fitted concentration of half-maximal effect; % of control where 0% means no effect; nearly all actives have a fitted effect of over 45% in size
#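 PC12 cells with ecdysone-inducible HTT exon 1 Q103-GFP, induced with 100 nM tebufenozide and co-treated with library compounds in a dose series (1536-well, 1500 cells/well). Cytoprotection read as ATP content by ATPlite luminescence.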
# CBFb RUNX1 block = CBF-beta/RUNX1 interaction disruption; AlphaScreen CBFb-His/RUNX1-biotin binding, biochemical; AID 1477; Potency, µM (doses to about 59.8 µM), for the others: at the top dose activity, negative = inhibition, usual class: inhibitors; 230,000 tested, under 10 active; Q01196+Q13951; note: % of control where 0% means no effect
#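 His-tagged CBF-beta and biotinylated RUNX1 (30 nM each) were premixed 20 min at room temperature, exposed to compound for 15 min, then given nickel-chelate and streptavidin AlphaScreen beads (50 ng each). After 90 min, AlphaScreen signal was read.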
# HttQ103 aggreg = mutant huntingtin aggregation inhibition | PC12 HttQ103-GFP aggregates, Acumen cytometry, 40 h | Potency, µM (titrated, usually from 46.1 µM), for inactives: at the top dose activity change, negative = inhibition, actives largely listed as inhibitors | AID 1688 | 220,000 tested, 1.1% active; note: potency is the fitted concentration of half-maximal effect; % is set by controls: 0 for no effect and ±100 for the full control effect; nearly all actives have a fitted effect of over 60% in size
#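 Inducible Q103 Huntingtin exon 1–GFP PC12 line, 1500 cells/well in phenol red free DMEM with 5% equine and 5% calf serum. Tebufenozide 100 nM induced expression; compounds titrated; aggregates quantified by cytometry.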
# HPGD inh = blocks human HPGD enzyme activity | P15428 | purified HPGD, NADH fluorescence kinetic, PGE2 substrate | Potency, µM, inactives show at the top dose activity change, negative = inhibition, usual class: inhibitors | 150,000 tested, 4.3% active; active = well fitted inhibition curve with a large enough effect, not every such curve was filed as active; inconclusive = small, poorly fitted or top-dose-only effect, or another doubt; inactive = no such curve, though single readings can be large or run the other way; note: potency is the fitted concentration of half-maximal effect; % is set by controls: 0 for no effect and ±100 for the full control effect
# Target sequence (P15428 whole entry, looked up): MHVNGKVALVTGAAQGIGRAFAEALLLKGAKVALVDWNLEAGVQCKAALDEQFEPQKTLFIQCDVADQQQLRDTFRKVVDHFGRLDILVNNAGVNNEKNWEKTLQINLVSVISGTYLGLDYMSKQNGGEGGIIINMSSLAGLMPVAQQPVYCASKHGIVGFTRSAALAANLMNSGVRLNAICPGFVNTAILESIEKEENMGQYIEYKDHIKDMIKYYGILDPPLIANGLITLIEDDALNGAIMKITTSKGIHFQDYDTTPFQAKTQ
#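 20 nM HPGD preincubated 15 min at room temperature with compound in 50 mM Tris-HCl pH 8, 0.01% Tween 20. Started with 1 mM NAD+ and 30 uM prostaglandin E2; NADH fluorescence (360/450 nm) read 5 times over 30-s intervals, last minus first.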
# Starred values were filed as active, the others as inactive; ? = inconclusive; / = no result given; [ ] = another dose, or the depositor's remark. Unless noted, calls come from the whole dose curve; as a rule, active = well fitted curve in the direction sought with a large enough effect; inconclusive = small, poorly fitted or top-dose-only effect, or another doubt; inactive = no such curve, though single readings can be large; an effect the other way counts as inactive or inconclusive.
SMILES,JMJD2E inh,ALDH1A1 inh,HTT cytoprotect,CBFb RUNX1 block,HttQ103 aggreg,HPGD inh
COCCNc1nc(-c2ccccc2OC)nc2ccccc12,/,?,-48.5%,/,/,/
CC(=O)N(NC(N)=O)C(C)CC(=O)C1C(C)C=CCC1(C)C (stereo not drawn),9.4%,/,-1.1%[10 µM],3.9%,8.0%[9.22 µM],/
Cc1cc(Cl)cc(Cl)c1CNc1c([N+](=O)[O-])c(=O)oc2ccccc12,-8.5%,10µM*,5.9%[10 µM],-7.8%,-7.4%,?
O=C(NNS(=O)(=O)c1ccc(C(=O)NC2CCCC2)cc1)c1ccncc1,-5.9%,2.82µM*,3.4%,5.4%,15.3%,/
CCn1c(CNc2nc(-c3ccccc3)cs2)nnc1SCC(=O)NCc1ccco1,0.1%,28.2µM*,9.0%[10 µM],-14.4%,-10.9%,?
CCCCn1c(SCC(=O)c2ccc(O)c(O)c2)nc2ccsc2c1=O,?,?,10.9%[10 µM],-17.0%,-6.8%,-4.8%
CC(Cl)C(=O)NNc1cccc(Cl)n1 (stereo not drawn),5.9%,20µM*,2.9%,4.5%,4.4%,-13.2%
COCc1cc(C)nc2sc(C(=O)N3CCN(c4ccccc4)CC3)c(N)c12,-6.9%,?,8.3%,17.3%,17.7%,?
COC(=O)C(Cc1cncn1COCc1ccccc1)NC(=O)OC(C)(C)C (stereo not drawn),-2.8%,20µM*,2.5%,2.3%,15.8%,-5.1%
CC(C(=O)NCC1CCCCC1)N1CCN(S(=O)(=O)c2ccccc2F)CC1 (stereo not drawn),14.3%,15.8µM*,10.5%[10 µM],9.2%,11.8%,/
COc1ccc(/C=N/NC(=O)c2nn(-c3ccc(Cl)cc3)c(=O)c3c(N)scc23)cc1,?,6.31µM*,-36.3%,?,7.9%,11.2µM*
CCOC(=O)N1CCC(N2CCN(S(=O)(=O)c3ccc4ccccc4c3)CC2)CC1,?,?,18.7%[10 µM],-1.0%,?,-5.6%
COc1ccc(/C=N/NC(=O)c2nn(-c3ccccc3)c(=O)c3c(N)scc23)cc1,?,28.2µM*,6.0%,?,4.3%,28.2µM*
Cc1cc(C(F)F)n2ncc(C(=O)N3CCCCC3)c2n1,-6.4%,0.4%,-3.3%[10 µM],-3.2%,14.2%,11.2µM*
O=[N+]([O-])c1cc(S(=O)(=O)NC2=NCCCCC2)ccc1NCC1CCCCC1,-0.5%,?,-14.2%,?,?,/
CCCN1C(=O)S/C(=C\c2ccc(N3CCOCC3)o2)C1=O,?,0.224µM*,-158.7%,-8.1%,?,/
CCCn1nnc(NC(=S)NC(=O)/C=C/c2ccc(Cl)cc2)n1,5.3%,/,8.1%[10 µM],3.5%,-19.5%[9.22 µM],/
COc1c(O)ccc(/C=C(\C#N)c2nc3ccccc3[nH]2)c1[N+](=O)[O-],?,-0.7%,-26.0%[10 µM],2.6%,18.1%,28.2µM*
Cc1ccc(N2CN=c3s/c(=C\c4cccnc4)c(=O)n3C2)cc1,4.9%,17.4%,-6.6%,1.4%,10µM*,-21.3%
O=C(Nc1cccc(S(=O)(=O)N2CCCCC2)c1)Nc1ccc(Cl)cc1Cl,-3.5%,-6.8%,3.8%[10 µM],2.4%,14.1µM*,-5.2%
Nc1c(NCc2ccccc2)c2ccccc2oc1=O,?,22.4µM*,-7.9%,-2.6%,-18.8%,?
CCC(=O)NC(=S)NNC(=O)c1ccc([N+](=O)[O-])cc1,2.6%,20µM*,9.4%,3.2%,-4.9%,-26.9%
Cc1cccc(NC(=O)COC(=O)c2ccc3c(=O)n4c(nc3c2)CCC4)c1,?,?,14.3%[10 µM],6.0%,0.9%,-12.8%
COC(=O)CCC(=O)N1CN2CN(C(=O)CCC(=O)OC)CC([N+](=O)[O-])(C2)C1,0.0%,/,4.3%[10 µM],-7.5%,-4.3%[9.22 µM],/
O=C(NN1C(=O)c2ccccc2NC1c1ccccc1OCc1ccccc1)c1ccncc1 (stereo not drawn),-12.2%,-3.0%,-16.8%,0.4%,-11.1%,-6.5%
SMILES,JMJD2E inh,ALDH1A1 inh,HTT cytoprotect,CBFb RUNX1 block,HttQ103 aggreg,HPGD inh
COC(=O)c1c(C)oc(C)c1S(=O)(=O)NCc1cccs1,8.1%,8.1%,2.9%[10 µM],9.8%,9.7%[9.22 µM],/
COc1ccc(C(=O)Cn2ccsc2=NC(C)=O)cc1,-2.2%,6.7%,16.5%,8.2%,11.1%,/
Cc1ccc(C(C[N+](=O)[O-])c2c(N)n(C)c(=O)n(C)c2=O)cc1 (stereo not drawn),-3.4%,/,15.8%[10 µM],11.1%,-13.7%[9.22 µM],/
CC1NC(=O)NC1CCCCCC(=O)NCCc1ccccc1 (stereo not drawn),-6.2%,?,-0.1%,?,6.5%,25.1µM*
CN1C(=O)C(CC(=O)O)S/C1=N\N=C\c1ccc(O)cc1O (stereo not drawn),25.1µM*,/,-3.0%[10 µM],-8.4%,12.4%[9.22 µM],/
O=C(COC(=O)CCc1nc2ccccc2n1-c1ccccc1)Nc1ccc(N2CCCCC2)cc1,1.9%,5.7%,3.16µM*,-17.7%,-1.4%,/
Fc1ccccc1Cc1noc(CN2CCCC(CN3CCOCC3)C2)n1 (stereo not drawn),9.4%,-3.1%,-8.8%,-2.2%,4.3%,/
Cc1ccc(S(=O)(=O)CCC(=O)O)cc1C,1.8%,8.91µM*,34.4%[1.9 µM],3.0%,-11.5%,-2.3%
Oc1ccc(N=Cc2cc(Br)c(N3CCOCC3)o2)cc1,0.4%,8.91µM*,/,5.9%,?,-25.0%
CCc1ccc(/C=C\C(=O)N2CCc3ccccc3C2)cc1,4.6%,0.9%,-80.8%,6.6%,?,11.2µM*
CC(C)(C)c1csc(NC(=O)c2ccncc2)n1,-18.5%,-4.1%,/,9.4%,-34.0%,/
COc1cc(CNc2ccc3[nH]c(=O)[nH]c3c2)ccc1OCC(=O)NC(C)(C)C,?,?,-23.0%[10 µM],-10.0%,-4.5%,?
COc1cccc2cc(C(=O)NNC(=O)c3ccc(Br)cc3)c(=O)oc12,-5.8%,?,-19.6%,-2.3%,-3.5%,/
CCC(c1nnnn1Cc1ccco1)N1CCN(C(=O)c2ccco2)CC1 (stereo not drawn),-6.3%,?,-13.2%,3.9%,-3.5%,-0.3%
Cc1sc2nc(SCC(=O)N3CCCCC3)[nH]c(=O)c2c1C,2.5%,?,-18.1%[1.9 µM],19.0%,-6.1%,15.8µM*
O=C1CC(Cc2ccccc2)C(=O)N1c1ccccn1 (stereo not drawn),-13.8%,/,-4.6%[10 µM],7.2%,-17.8%[9.22 µM],/
Cc1cccc(NC(=O)NNC(=O)COc2ccc(Cl)cc2)c1,1.6%,9.3%,-25.8%,3.1%,11.9%,/
O=C(CCN1CCC(c2ccc(Cl)s2)=N1)c1ccc(Cl)s1,-1.1%,3.16µM*,9.1%[10 µM],7.7%,6.0%[9.22 µM],/
COc1ccccc1NC(CC(=O)c1ccccc1)C(=O)OCC(=O)c1ccc(Br)cc1 (stereo not drawn),-1.3%,?,-15.7%[10 µM],-13.2%,-11.1%,-9.5%
CCCCn1c(-c2cc(Cl)ccc2OC)n[nH]c1=S,?,?,-24.0%,-1.9%,-14.7%,28.2µM*
N#Cc1c(-c2ccccc2)nc(-c2ccncc2)[nH]c1=O,-6.3%,-4.8%,-0.6%,-1.2%,9.6%,/
